The target in assay [1] is Progesterone receptor (Homo sapiens) (UniProt P06401). As to the kind of experiment: qHTS assay to identify small molecule antagonists of the progesterone receptor (PR) signaling pathway (AID 1346795; active = well fitted inhibition curve with a large enough effect in the signal ratio in the repeat runs, not every such curve was filed as active; the % refers to the signal ratio). A digest of the protocol:
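Antagonist mode with agonist R5020 at 1 nM final and 16 hr incubation at 37C. Reporter was beta-lactamase driven by UAS in HEK293T (PR-UAS-bla), 2% charcoal-stripped serum; signal from LiveBLAzer FRET substrate, 2 hr at room temperature.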
A general note: In qHTS, concentration-response curves come from the screen itself.

Assay [2] can be described thus: qHTS assay to identify small molecule antagonists of the progesterone receptor (PR) signaling pathway - cell viability counter screen (AID 1346798). Also: series mostly up to about 92 µM; nearly all actives have a fitted effect of over 50% in size. The method, boiled down:
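Cytotoxicity read as CellTiter-Glo luminescence (30 min, room temperature) in the same wells as the beta-lactamase readout. HEK293T PR-UAS-bla cells in charcoal-stripped 2% FBS received compound and R5020, then 16 h at 37C, 5% CO2.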

The nature of assay [3]: qHTS assay to identify small molecule agonists of the progesterone receptor (PR) signaling pathway - cell viability counter screen (AID 1346799; calls by dose curve; also: nearly all actives have a fitted effect of over 45% in size). A digest of the protocol:
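Cytotoxicity measured by CellTiter-Glo luminescence (30 min, RT) in the same wells as the PR beta-lactamase agonist read. Those HEK293T cells had 16 h compound treatment at 37 C in 2% charcoal-stripped FBS medium.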

Assay [4] can be described thus: qHTS assay to identify small molecule antagonists of the TGF-beta/Smad signaling pathway - cell viability counter screen (AID 1346824). Also: nearly all actives have a fitted effect of over 50% in size. The method, boiled down:
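Cytotoxicity counter-screen run in the same wells as the beta-lactamase Smad reporter read: CellTiter-Glo luminescence after 30 min at room temperature. HEK 293T SBE-bla cells had 5 hr compound exposure at 37 C with TGF-beta1 (0.25 ng/mL stock).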

Assay [5] can be described thus: qHTS assay to identify small molecule agonists of the TGF-beta/Smad signaling pathway - cell viability counter screen (AID 1346829). Also: top concentration of the series differs between compounds; nearly all actives have a fitted effect of over 45% in size. A digest of the protocol: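 CellTiter-Glo luminescence readout; SBE-bla HEK 293T cells, overnight plating, compound 5 hr at 37 C/5% CO2, then bla substrate 2 hr RT, then CellTiter-Glo 30 min RT.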
Assay [6] is described as follows: qHTS assay to identify small molecule agonists of the TGF-beta/Smad signaling pathway (AID 1346859; active = well fitted activation curve with a large enough effect in the signal ratio in the repeat runs, not every such curve was filed as active; the % refers to the signal ratio; also: series mostly up to about 77 µM). The method, boiled down:
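Fluorescence (ex 405 nm; em 460 and 530 nm) was read 2 h after LiveBLAzer FRET substrate at RT. The preceding compound treatment of overnight-plated SBE-bla HEK293T cells lasted 5 h at 37 C.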

Assay [7] concerns the target Thyrotropin-releasing hormone receptor (Homo sapiens) (UniProt P34981). As to the kind of experiment: qHTS assay to identify small molecule antagonists of the thyrotropin-releasing hormone receptor (TRHR) signaling pathway (AID 1346877; active = well fitted inhibition curve with a large enough effect in the repeat runs, not every such curve was filed as active; also: series mostly up to about 51 µM). The method, boiled down: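 Kinetic fluorescence (3 min, 1 s resolution) following stimulation with TRH at 1 nM final; HEK293 cells bearing human TRHR; 5 min compound preincubation at RT; concentration-response over 15 points, triplicates.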

Assay [8] has the same target. As to the kind of experiment: qHTS assay to identify small molecule agonists of the thyrotropin-releasing hormone receptor (TRHR) signaling pathway (AID 1346891; calls by dose curve; also: series mostly up to about 58 µM). A digest of the protocol:
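Agonist-mode intracellular calcium readout: kinetic fluorescence over 3 min at 1 s intervals after compound addition to TRHR-HEK293 cells (18 h seeded, 2 h dye-loaded at 37 C). Fifteen concentrations, triplicates.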

Assay [9] is described as follows: Human pregnane X receptor (PXR) small molecule agonists, qHTS cell viability counter screen (AID 1346977). Also: nearly all actives have a fitted effect of over 50% in size. A digest of the protocol: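 Same-well viability read: CellTiter-Fluor added after 23 hr compound exposure, fluorescence measured 1 hr later. Cells were PXR-Luc HepG2 seeded at 2,000/well in 5% charcoal-stripped FBS medium, rested 5 hr before dosing at 37 C.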

Assay [10] can be described thus: Caspase-3/7 induction in HepG2 cells by small molecules, qHTS assay (AID 1346978). Also: nearly all actives have a fitted effect of over 15% in size. The method, boiled down:
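Caspase-3/7 induction was measured by Caspase-Glo 3/7 luminescence (30 min, room temperature) after a 17 hr compound exposure of wild-type HepG2 cells seeded at 2,000 per well and pre-incubated 5 hr.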

Assay [11] in a line: Caspase-3/7 induction in CHO-K1 cells by small molecules, qHTS cell viability counter screen (AID 1346979). Also: nearly all actives have a fitted effect of over 35% in size. Also: potency is read from the fitted curve at half-maximal effect. A digest of the protocol:
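Cytotoxicity counter screen: CellTiter-Fluor added to compound-treated wild-type CHO-K1 cells at 16 h (37C, 5% CO2), fluorescence measured 1 h later; same wells as caspase-3/7 measurement.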

Assay [12] in a line: Caspase-3/7 induction in HepG2 cells by small molecules, qHTS cell viability counter screen (AID 1346981). Also: series mostly up to about 92 µM; nearly all actives have a fitted effect of over 30% in size. A digest of the protocol: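 In this quantitative HTS counter screen, compounds delivered in DMSO were left on unmodified HepG2 cells for 16 hr at 37 C. Viability was then determined fluorometrically with CellTiter-Fluor, in parallel with caspase-3/7 induction in the same wells.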

The target of assay [13] is Nuclear receptor subfamily 1 group I member 2 (Homo sapiens) (UniProt O75469). As to the kind of experiment: Human pregnane X receptor (PXR) small molecule agonists, qHTS assay (AID 1346982). Also: nearly all actives have a fitted effect of over 35% in size. Also: potency is read from the fitted curve at half-maximal effect. A digest of the protocol: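 Reporter HepG2 cells expressing PXR-Luc are cultured in charcoal-stripped FBS (5%), treated with compounds for 24 hr at 37 C, and assayed by ONE-Glo luminescence after 30 min at room temperature.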
Chain of Nuclear receptor subfamily 1 group I member 2 (Homo sapiens) (O75469 whole entry, looked up): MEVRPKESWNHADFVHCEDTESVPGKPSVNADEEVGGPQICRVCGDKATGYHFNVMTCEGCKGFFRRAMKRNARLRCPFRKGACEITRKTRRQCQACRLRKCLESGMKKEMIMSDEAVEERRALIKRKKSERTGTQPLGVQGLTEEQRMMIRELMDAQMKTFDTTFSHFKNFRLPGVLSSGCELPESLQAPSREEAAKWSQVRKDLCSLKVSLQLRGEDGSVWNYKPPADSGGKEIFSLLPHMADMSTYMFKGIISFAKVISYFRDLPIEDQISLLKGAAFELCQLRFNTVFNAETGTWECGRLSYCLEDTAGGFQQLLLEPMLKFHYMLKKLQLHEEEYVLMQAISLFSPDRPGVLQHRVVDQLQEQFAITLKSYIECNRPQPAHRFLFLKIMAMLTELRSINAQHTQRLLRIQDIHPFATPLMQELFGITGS

For assay [14], the target named is Nuclear receptor subfamily 1 group I member 2 (Rattus norvegicus) (UniProt Q9R1A7). As to the kind of experiment: Rat pregnane X receptor (rPXR) activation by small molecules, qHTS assay (AID 1346983). Also: nearly all actives have a fitted effect of over 20% in size. Also: potency is read from the fitted curve at half-maximal effect. Particulars: rPXR luciferase reporter cells, One-Glo luminescence, 24 h; max activation: hits give high values. A digest of the protocol: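 Luminescent readout (One-Glo luciferase, 30 min room temperature) followed 24 hr compound treatment at 37 C of rPXR cells plated 2,000 per well and preincubated 5hr; qHTS format with compounds delivered in DMSO.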
Chain of Nuclear receptor subfamily 1 group I member 2 (Rattus norvegicus) (Q9R1A7 whole entry, looked up): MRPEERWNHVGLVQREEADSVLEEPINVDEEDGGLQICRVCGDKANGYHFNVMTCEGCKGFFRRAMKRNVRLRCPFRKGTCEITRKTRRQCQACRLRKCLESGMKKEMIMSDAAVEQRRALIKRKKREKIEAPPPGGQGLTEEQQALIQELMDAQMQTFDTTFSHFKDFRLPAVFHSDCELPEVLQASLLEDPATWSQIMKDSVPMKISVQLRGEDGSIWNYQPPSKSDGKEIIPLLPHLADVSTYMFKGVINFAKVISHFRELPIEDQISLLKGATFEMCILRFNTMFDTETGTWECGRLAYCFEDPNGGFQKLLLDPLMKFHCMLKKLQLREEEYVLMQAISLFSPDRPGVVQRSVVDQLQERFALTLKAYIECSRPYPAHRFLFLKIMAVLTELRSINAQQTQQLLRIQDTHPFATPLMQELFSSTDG

Assay [15] deals with Nuclear receptor subfamily 1 group I member 2 (Homo sapiens) (UniProt O75469). Nature of the assay: CYP3A4 induction through human pregnane X receptor (PXR) by small molecules, qHTS assay (AID 1346984). Also: nearly all actives have a fitted effect of over 40% in size. A digest of the protocol: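 Induction measured in HepG2-based DPX-2 cells co-expressing human PXR and a CYP3A4 promoter-driven luciferase. After a 24-hour compound exposure, cells received CYP3A4 luciferin substrate at 3uM final for 3 hours, and light output was then recorded.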

Assay [16] has the same target. As to the kind of experiment: Human pregnane X receptor (PXR) activation by small molecules, qHTS assay (AID 1346985). Also: nearly all actives have a fitted effect of over 40% in size. Also: potency is read from the fitted curve at half-maximal effect. The method, boiled down:
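DPX-2 cells (HepG2 co-transfected with a PXR response element and a CYP3A4-promoter luciferase construct) were seeded at 2,000 per well, rested 5 hr at 37C, then exposed to DMSO-dissolved compounds for 24 hr. Activation was read as luciferase luminescence.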

For assay [17], the target named is Cytochrome P450 2D6 (Homo sapiens) (UniProt P10635). Nature of the assay: Cytochrome P450 Family 2 Subfamily D Member 6 (CYP2D6) small molecule antagonists: luciferase reporter qHTS assay (AID 1671196). Also: nearly all actives have a fitted effect of over 50% in size. Also: potency is read from the fitted curve at half-maximal effect. The method, boiled down:
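Test chemicals meet CYP2D6 plus proluciferin substrate (10 min, RT); NADPH regenerating solution then drives turnover for 1 h. Detection reagent halts the reaction; luminescence measured after 20 min.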

Assay [18] is described as follows: Caspase-3/7 induction in CHO-K1 cells by small molecules, qHTS assay (AID 1346980). Also: nearly all actives have a fitted effect of over 15% in size. The method, boiled down: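 Luminescent Caspase-Glo 3/7 read (30min, room temperature) quantified apoptosis induction. Cells were wild-type CHO-K1, treated with compound for 17hr at 37 C and 5% CO2.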
For assay [19], the target named is Cytochrome P450 2C19 (Homo sapiens) (UniProt P33261). Nature of the assay: Cytochrome P450 Family 2 Subfamily C Member 19 (CYP2C19) small molecule antagonists: luciferase reporter qHTS assay (AID 1671197). Also: nearly all actives have a fitted effect of over 65% in size. Also: potency is read from the fitted curve at half-maximal effect. The method, boiled down:
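Enzyme-substrate mix with proluciferin substrate (P450-Glo CYP2C19 system) preincubated with compounds 10 min at room temperature; NADPH regeneration solution added, 37C for 1 h; detection reagent stops reaction, luminescence read after 20 min. Ketoconazole positive control.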
(In general: In a reporter assay the amount or activity of a reporter protein is the signal.)

Assay [20] concerns the target Progesterone receptor (Homo sapiens) (UniProt P06401). As to the kind of experiment: qHTS assay to identify small molecule agonists of the progesterone receptor (PR) signaling pathway (AID 1346784; calls by dose curve; also: nearly all actives have a fitted effect of over 30% in size). A digest of the protocol:
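Agonist qHTS: compounds pinned onto 3,000 PR-UAS-bla HEK 293T cells per well in charcoal-stripped serum medium, 16hr at 37C, then beta-lactamase activity measured by LiveBLAzer FRET fluorescence after 2 hours at room temperature.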

The structures appear in SMILES notation. Unmarked numbers belong to inactive results. Records with an inconclusive call do not appear. The source made the active and inactive calls. Unless noted, calls follow the shape of the dose curve; as a rule, active = well fitted curve in the direction sought with a large enough effect in the repeat runs; inconclusive = weak or mixed curves; inactive = no such curve, though single readings can be large; an effect the other way counts as inactive or inconclusive.
% is scaled to controls: 0 for no effect and ±100 for the full control effect.

Chain of Cytochrome P450 2C19 (Homo sapiens) (P33261 whole entry, looked up): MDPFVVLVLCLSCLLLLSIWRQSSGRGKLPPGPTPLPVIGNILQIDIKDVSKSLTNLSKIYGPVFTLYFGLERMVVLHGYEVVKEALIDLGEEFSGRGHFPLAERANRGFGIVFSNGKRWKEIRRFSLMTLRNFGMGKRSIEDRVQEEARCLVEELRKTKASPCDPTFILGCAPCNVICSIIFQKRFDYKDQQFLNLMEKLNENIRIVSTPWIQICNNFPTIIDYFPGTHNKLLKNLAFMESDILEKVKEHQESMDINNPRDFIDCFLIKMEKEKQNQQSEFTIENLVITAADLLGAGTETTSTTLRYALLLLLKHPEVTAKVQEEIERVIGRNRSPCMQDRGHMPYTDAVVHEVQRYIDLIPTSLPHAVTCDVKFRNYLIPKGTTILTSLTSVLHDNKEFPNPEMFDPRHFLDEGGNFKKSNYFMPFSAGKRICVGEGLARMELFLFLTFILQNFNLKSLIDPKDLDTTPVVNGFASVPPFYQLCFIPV
Chain of Thyrotropin-releasing hormone receptor (Homo sapiens) (P34981 whole entry, looked up): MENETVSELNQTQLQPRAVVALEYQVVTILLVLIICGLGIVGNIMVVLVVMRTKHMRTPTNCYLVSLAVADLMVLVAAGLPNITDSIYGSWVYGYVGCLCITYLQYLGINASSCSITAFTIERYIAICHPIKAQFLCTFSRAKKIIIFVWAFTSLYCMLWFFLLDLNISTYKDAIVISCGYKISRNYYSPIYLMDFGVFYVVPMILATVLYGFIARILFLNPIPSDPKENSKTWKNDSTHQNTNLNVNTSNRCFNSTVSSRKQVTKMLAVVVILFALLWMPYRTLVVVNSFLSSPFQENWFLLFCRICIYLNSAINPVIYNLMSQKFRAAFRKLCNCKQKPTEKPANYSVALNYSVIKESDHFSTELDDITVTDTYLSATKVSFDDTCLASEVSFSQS
Chain of Cytochrome P450 2D6 (Homo sapiens) (P10635 whole entry, looked up): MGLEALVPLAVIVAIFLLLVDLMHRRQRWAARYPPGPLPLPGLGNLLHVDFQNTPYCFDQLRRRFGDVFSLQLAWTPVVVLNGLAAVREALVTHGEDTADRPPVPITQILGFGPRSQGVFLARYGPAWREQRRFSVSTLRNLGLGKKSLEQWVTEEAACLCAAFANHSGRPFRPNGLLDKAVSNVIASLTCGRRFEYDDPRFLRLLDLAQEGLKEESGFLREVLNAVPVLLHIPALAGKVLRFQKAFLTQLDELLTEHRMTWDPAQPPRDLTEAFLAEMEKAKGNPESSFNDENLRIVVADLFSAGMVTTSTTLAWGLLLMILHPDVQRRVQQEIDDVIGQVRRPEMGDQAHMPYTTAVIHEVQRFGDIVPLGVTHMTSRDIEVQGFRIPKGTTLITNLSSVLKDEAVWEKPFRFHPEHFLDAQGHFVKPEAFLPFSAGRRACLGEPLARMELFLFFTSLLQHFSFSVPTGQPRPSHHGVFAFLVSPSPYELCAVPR
Chain of Progesterone receptor (Homo sapiens) (P06401 whole entry, looked up): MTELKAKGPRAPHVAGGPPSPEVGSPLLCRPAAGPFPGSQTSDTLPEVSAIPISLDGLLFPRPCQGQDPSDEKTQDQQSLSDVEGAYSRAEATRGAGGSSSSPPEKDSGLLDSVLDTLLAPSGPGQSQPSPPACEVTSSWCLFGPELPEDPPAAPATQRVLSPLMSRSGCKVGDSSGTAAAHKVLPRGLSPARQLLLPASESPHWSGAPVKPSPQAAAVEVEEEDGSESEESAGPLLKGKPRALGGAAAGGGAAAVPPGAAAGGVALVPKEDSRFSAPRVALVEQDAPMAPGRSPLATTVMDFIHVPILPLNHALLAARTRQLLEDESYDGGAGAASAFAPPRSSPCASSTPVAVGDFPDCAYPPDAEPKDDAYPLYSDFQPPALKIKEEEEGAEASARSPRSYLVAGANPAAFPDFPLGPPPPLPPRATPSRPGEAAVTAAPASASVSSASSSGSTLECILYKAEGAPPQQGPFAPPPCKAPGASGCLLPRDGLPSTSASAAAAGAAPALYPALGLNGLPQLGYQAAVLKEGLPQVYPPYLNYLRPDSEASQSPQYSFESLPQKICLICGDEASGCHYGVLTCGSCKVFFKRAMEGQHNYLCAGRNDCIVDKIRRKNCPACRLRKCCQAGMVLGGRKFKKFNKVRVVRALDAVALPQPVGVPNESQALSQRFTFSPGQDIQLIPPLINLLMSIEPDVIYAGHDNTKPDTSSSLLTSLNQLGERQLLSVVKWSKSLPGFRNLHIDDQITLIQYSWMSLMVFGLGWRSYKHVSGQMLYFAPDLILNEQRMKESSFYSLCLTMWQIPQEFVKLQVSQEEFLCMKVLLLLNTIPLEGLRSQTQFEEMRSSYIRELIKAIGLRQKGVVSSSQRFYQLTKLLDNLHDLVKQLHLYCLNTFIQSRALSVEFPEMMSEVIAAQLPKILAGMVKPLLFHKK

As for `CCN[C@H]1C[C@H](C)S(=O)(=O)c2sc(S(N)(=O)=O)cc21`, the Potency entry in [1], in [2], in assay [3], in assay [8], in assay [9] and in assay [11] was “inactive” in each case. The Potency entry in assay [12], in [13], in [15], in assay [16] and in assay [17] was “inactive” in each case. The call in assay [4], in assay [5], in assay [6], in [7] and in assay [10] was inactive. For the same molecule, the max activation in assay [14] is 0.198%.
As for `CC(CC=O)CC(C)(C)C` (configuration not stated), the Potency result in assay [1], in [2], in [3], in assay [9], in [11] and in assay [12] was “inactive” each time. The Potency result in [17] and in assay [19] was “inactive” in each case. Further, the outcome in assay [4], in assay [5], in assay [6], in assay [7], in assay [10] and in assay [18] was inactive. Also, in [13], the Potency is 54.5 µM (active).
Consider `C=CCCC(=O)O`, for which the Potency result in assay [1], in [2], in assay [3], in assay [9], in [11] and in [12] was “inactive” throughout. Moreover, the Potency result in assay [13] and in assay [19] was “inactive” each time. Moreover, the outcome in [4], in assay [5], in [6], in [10] and in [18] was inactive.
With `CCCCCCCC1CCCC1=O` (configuration not stated), the Potency entry in assay [1], in assay [2], in assay [3], in assay [9], in assay [11] and in assay [12] was “inactive” throughout. Also, the Potency entry in [13] was “inactive”. The molecule was classed as inactive in assay [4], in [5], in assay [6] and in assay [10]. In addition, the Potency in assay [19] was 39.9 µM (active).
As for `CCCCc1ccc2c(n1)[C@@H](c1ccc(OC)cc1C[C@H](C)C(=O)O)[C@H](C(=O)O)[C@H]2c1ccc2c(c1)OCO2`, the Potency result in assay [20], in [9], in assay [11], in assay [12] and in assay [13] was “inactive” each time. In addition, the outcome in assay [4], in assay [5], in [6], in [10] and in assay [18] was inactive. Moreover, in assay [17], the Potency is 71 µM (active).
Take `CC(C)(N)C#N`: the Potency entry in assay [20], in assay [2], in [8], in assay [9], in assay [11] and in assay [12] was “inactive” each time. The Potency entry in assay [13] and in assay [19] was “inactive” each time. Besides, the molecule was called inactive in assay [4], in assay [5], in [6], in [7], in assay [10] and in assay [18].
Regarding `COC(=O)C1=C(C)NC(C)=C(C(=O)OC(C)C)C1c1cccc2nonc12` (configuration not stated), the Potency result in assay [20], in assay [9], in assay [12] and in [15] was “inactive” in each case. In addition, the molecule was called inactive in assay [4], in assay [5], in assay [6], in [10] and in [18]. In addition, the Potency in assay [11] is 26.6 µM (active); in assay [13], 1.33 µM (active); in assay [14], 10 µM (active); in [16] it was 0.891 µM (active).
`CCOC(=O)OC(C)OC1=C(C(=O)Nc2ccccn2)N(C)S(=O)(=O)c2ccccc21` (configuration not stated): the Potency result in [20], in assay [2], in assay [9], in [11], in [12] and in [13] was “inactive” throughout. For the same molecule, the Potency entry in assay [15], in assay [16] and in assay [17] was “inactive” each time. In addition, the call in [4], in [5], in assay [6], in assay [7], in assay [10] and in assay [18] was inactive. Moreover, the max activation in assay [14] is -2.57%.
For `Cc1onc(-c2c(Cl)cccc2Cl)c1C(=O)Cl`, the Potency result in assay [20], in [2], in [9], in [13] and in assay [17] was “inactive” each time. Also, the outcome in assay [4], in assay [5], in [6], in assay [7] and in [18] was inactive. The Potency in [19] was 21.9 µM (active).
